What all share (assay): NCI-60 one-dose screen, 48 h (100 = growth as untreated, 0 = no growth, -100 = all killed)
Settings in all cases: 10 µM unless noted

Assay [1] relates to T-47D breast.
Assay [2] relates to BT-549 breast.
For assay [3], the system named is MDA-MB-435 melanoma.
For assay [4], the system named is SW-620 colon.
Assay [5] concerns HCT-116 colon.
Assay [6] has as its system HCC-2998 colon.
The subject of assay [7] is KM12 colon.
In assay [8] the test system is MCF7 breast.

This is part of a sample that, as a whole, favours compounds with a hit. Of some 83,000 tested, about 20% had one in any assay.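 Testing used 96-well plates and a 48-hour single-concentration exposure. Example: -40 means 40% of the starting cells died.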 Unmarked numbers belong to inactive results. The source made the active and inactive calls. How the source made its calls: active means growth percent below 10; inactive means the rest.

Regarding `c1cc2[nH]ncc2cc1-c1nc2ccc3[nH]ncc3c2c2c1CCC2`, the growth in assay [1] is 56.8%; in assay [2] it was 38.3%; in assay [3], -7.86% (active); in assay [4], 12.6%; in assay [5] it was 16.9%; in assay [6], 73.7%. For the same molecule, in assay [7], the growth was 31.4%.
With `CCCCCCCC[C@@H](O)CC(=O)N[C@@H](CC(N)=O)C(=O)N[C@@H](CCC(N)=O)C(=O)N[C@@H](CC(=O)c1cc(C)cc(O)c1C(=O)c1c(O)cccc1O)CC(C)C`, the growth in assay [1] is -3.58% (active); in assay [2], -1.45% (active); in assay [3], -39.6% (active); in assay [4], 18.3%; in assay [5], -9.35% (active); in assay [6], -72.6% (active). The growth in assay [7] was 1.64% (active).
In the case of `COc1ccc(N2CCN(Cc3cc(C(=O)/C=C/c4c[nH]c5ccccc45)ccc3O)CC2)cc1`, the growth in assay [1] was 93.8%; in assay [2], 107%; in assay [4] it was 104%; in assay [8], 97.4%; in assay [5], 110%; in assay [7], 110%.
For `C=CCn1cc(-c2nc3ccccc3s2)c2cc(-c3ccc4c5c(cccc35)C(=O)N(CCN3CCNCC3)C4=O)ccc21`, the growth in assay [1] is 82.4%; in assay [2] it was 91.3%; in assay [4], 26.8%; in assay [8] it was -65.8% (active); in assay [5] it was 29.7%; in assay [6], 87.5%. In assay [7], the growth was 98.5%.
With `S=c1[nH]nc(-c2cc3ccc2CCc2ccc(cc2)CC3)n1C1CC1`, the growth in assay [1] is 97.7%; in assay [2], 107%; in assay [4], 99.8%; in assay [8], 90.5%; in assay [5], 92.3%; in assay [6], 115%. Further, in assay [7], the growth was 99.6%.
Regarding `CC1(c2ccc(Cl)cc2)OC(=O)CC(=O)O1`, the growth is 95.3% in assay [1]; 109% in assay [2]; 105% in assay [4]; 101% in assay [8]; 100% in assay [5]; 102% in assay [6]. For the same molecule, the growth in assay [7] is 110%.
`CCO/C=N/C1=C(C#N)C(c2ccc(Cl)cc2)c2c(c3ccccc3n(C)c2=O)O1` (stereo unspecified): the growth is 65.1% in assay [1]; 81.4% in assay [2]; 52.1% in assay [4]; 41.7% in assay [8]; 66.5% in assay [5]; 84.5% in assay [6]. Moreover, the growth in assay [7] was 69.1%.
`C=C1CCC[C@]2(C)CCC[C@H](C)[C@@H](OC(C)=O)[C@@H]3OC(=O)C(=C)[C@@H]3C[C@H]1O2`: the growth in assay [1] is 76.4%; in assay [2], 48.1%; in assay [4], 80.8%; in assay [8] it was 57.4%; in assay [5], 55.1%; in assay [7], 79.4%.
On to `COc1cccc(-c2nc3sccn3c2-c2ccnc(NCCCNS(=O)(=O)c3ccc(F)cc3)c2)c1`, for which the growth is -3.13% (active) in assay [1]; 13% in assay [2]; 41.7% in assay [4]; 25.5% in assay [5]; 61.5% in assay [6]; 21% in assay [7].
As for `COc1cc([N+](=O)[O-])c2ncccc2c1O`, the growth in assay [1] is 94.8%; in assay [2], 86.9%; in assay [4] it was 58.6%; in assay [8], 49%; in assay [5], 76.7%; in assay [6], 26.2%. Moreover, in assay [7], the growth is -2.23% (active).
For `CCN(CC)CCOc1ccc(Cl)c(C)c1`, the growth in assay [1] is 104%; in assay [2] it was 112%; in assay [4], 106%; in assay [8] it was 96.2%; in assay [5], 98.5%; in assay [6] it was 90.6%. Also, the growth in assay [7] is 105%.
`COP(=O)(OC)/C(=N\NS(=O)(=O)c1ccc(C)cc1)c1ccccc1`: the growth was 94.7% in assay [1]; 125% in assay [2]; 105% in assay [4]; 88.6% in assay [8]; 103% in assay [5]; 102% in assay [6]. Also, in assay [7], the growth is 103%.
For `COc1ccc(/C=C2/C(=O)NC(SCC(=O)N3CCN(c4cc5c(cc4F)c(=O)c(C(=O)O)cn5C4CC4)CC3)=NC2N)cc1OC` (stereo unspecified), the growth in assay [1] is 110%; in assay [3], 104%; in assay [4], 105%; in assay [8], 98%; in assay [5], 105%; in assay [6] it was 99.7%. Besides, in assay [7], the growth was 106%.
Turning to `CCc1cnc(=S)n(-c2ccccc2)c1`, the growth in assay [1] is 112%; in assay [2], 107%; in assay [4], 104%; in assay [8], 108%; in assay [5], 93.5%; in assay [6], 86.5%. Also, in assay [7], the growth was 109%.
`C=COC(=O)CCCCCCCCC`: the growth in assay [1] is 110%; in assay [2] it was 108%; in assay [4], 99.1%; in assay [8], 101%; in assay [5], 109%; in assay [6] it was 101%. In addition, in assay [7], the growth was 106%.
With `Cc1cc(N/N=C/c2nc(-c3ccc(Br)cc3)oc2C)c2cc(Br)ccc2n1`, the growth was 89.8% in assay [1]; 93.1% in assay [2]; -46.5% (active) in assay [4]; -78.7% (active) in assay [8]; 16.1% in assay [5]; 94.7% in assay [6]. The growth in assay [7] is 60.2%.
As to `COc1ccc(-c2nc3sc(-c4cc(OC)c(OC)c(OC)c4)nn3c2/C=C2/C(=O)Nc3ccc(F)cc32)cc1`, the growth in assay [1] is -24.9% (active); in assay [2], 41.5%; in assay [4], 0.989% (active); in assay [5], 29.7%; in assay [6] it was -55% (active); in assay [7] it was 13.7%.
In the case of `COc1ccc(/C=C2\CN(Cc3cn(CCNc4ccnc5cc(Cl)ccc45)nn3)C/C(=C\c3ccc(OC)c(OC)c3)C2=O)cc1OC`, the growth in assay [1] was 32.9%; in assay [2], -31.6% (active); in assay [4] it was 0.355% (active); in assay [8], 28%; in assay [5] it was -85.3% (active); in assay [7], -35.7% (active).

The values above are taken from PubChem BioAssay (NCI).
